This is part of a sample that, as a whole, favours compounds with a hit. Of some 79,000 tested, about 15% had one in any assay. Calls of active or inactive are those of the source. No stated cut-off is given here; in the data, active means growth inhibition above about 70%; inactive means the rest.
Columns and labels:
[1] = NCI Yeast Anticancer Drug Screen. Data for the mlh1 strain (AID 171);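 further: 0% = growth of vehicle-treated control cultures of the same strain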; conditions: S. cerevisiae mlh1 strain growth inhibition, stronger effect = higher value
In short: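 A yeast strain with a defined genetic lesion serves as the test organism. Cultures receive compound or vehicle, and growth is measured.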

[2] = NCI Yeast Anticancer Drug Screen. Data for the sgs1 strain (AID 173);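 further: 0% = growth of vehicle-only control cultures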; conditions: S. cerevisiae sgs1 mutant, stronger effect = higher value
In short: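 A genetically defined yeast mutant is incubated with the test compound, and its growth is compared to that of the same strain given vehicle.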

[3] = NCI Yeast Anticancer Drug Screen. Data for the mlh1 rad18 strain (AID 175); conditions: S. cerevisiae mlh1 rad18 strain growth inhibition, stronger effect = higher value
In short: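 Steps: expose repair-defective yeast to compound; measure growth; express inhibition against vehicle-treated controls.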

[4] = NCI Yeast Anticancer Drug Screen. Data for the rad18 strain (AID 177); conditions: S. cerevisiae rad18 mutant growth inhibition, stronger effect = higher value
In short: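 Measured value is growth inhibition of a yeast strain bearing a DNA repair alteration, referenced to vehicle-treated cells.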

[5] = NCI Yeast Anticancer Drug Screen. Data for the rad52 strain (AID 147);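 further: 0% = growth of vehicle-treated control cultures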; conditions: S. cerevisiae rad52 mutant growth inhibition, stronger effect = higher value
In short: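 Here a repair-compromised yeast strain receives each compound; its growth is then quantified and normalised to vehicle-only controls.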

[6] = NCI Yeast Anticancer Drug Screen. Data for the wt1 strain (AID 149);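 further: 0% = growth of vehicle-treated wt1 cultures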; conditions: S. cerevisiae wt1 strain (SPY 50644) growth inhibition, stronger effect = higher value
In short: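 Using yeast strain wt1, compound-induced growth inhibition was determined against vehicle-treated cultures.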

[7] = NCI Yeast Anticancer Drug Screen. Data for the rad50EPP+ strain (AID 151);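 further: 0% = growth of vehicle-treated control cultures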; conditions: S. cerevisiae rad50 mutant strain, stronger effect = higher value
In short: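 Read-out is yeast growth inhibition relative to vehicle; cells used were the rad50EPP+ strain.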

[8] = NCI Yeast Anticancer Drug Screen. Data for the mgt1 strain (AID 153); conditions: S. cerevisiae mgt1 mutant growth inhibition, stronger effect = higher value
In short: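 Measured: inhibition of mgt1 yeast growth by compound, normalized to vehicle-treated cultures.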

[9] = NCI Yeast Anticancer Drug Screen. Data for the rad50 strain (AID 155);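 further: 0% = growth of vehicle-only cultures of the same strain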; conditions: S. cerevisiae rad50 strain growth inhibition, stronger effect = higher value
In short: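 Relative growth inhibition (compound vs vehicle) was measured in yeast with a defined repair-gene alteration.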

[10] = NCI Yeast Anticancer Drug Screen. Data for the mec2-1 strain (AID 157); conditions: S. cerevisiae mec2-1 strain, stronger effect = higher value
In short: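 Using mec2-1 yeast: add compound, measure growth, express inhibition versus vehicle-treated cultures.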

[11] = NCI Yeast Anticancer Drug Screen. Data for the sgs1 mgt1 strain (AID 161);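 further: 0% = growth of cultures given vehicle only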; conditions: S. cerevisiae sgs1 mgt1 strain, stronger effect = higher value
In short: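 Yeast cells carrying a defined DNA-repair defect were exposed to test compounds. Growth inhibition was measured relative to vehicle-treated controls.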

[12] = NCI Yeast Anticancer Drug Screen. Data for the CLN2oe strain (AID 163);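 further: 0% = growth of vehicle-only control cultures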; conditions: S. cerevisiae CLN2oe strain, stronger effect = higher value
In short: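 Whole-cell yeast growth assay. A strain engineered for altered cell-cycle control received compound, and inhibition relative to vehicle-treated cultures was recorded.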

[13] = NCI Yeast Anticancer Drug Screen. Data for the cln2 rad14 strain (AID 165);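 further: 0% = growth equal to vehicle treated cultures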; conditions: S. cerevisiae cln2 rad14 strain, stronger effect = higher value
In short: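 Yeast strain cln2 rad14, bearing defects in cell cycle control and DNA repair, serves as the test system; values reflect growth inhibition compared with vehicle.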

[14] = NCI Yeast Anticancer Drug Screen. Data for the bub3 strain (AID 167); conditions: S. cerevisiae bub3 mutant strain, stronger effect = higher value
In short: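 Screening used yeast with an engineered genetic alteration affecting cell cycle control. Compound-exposed cultures were compared with vehicle cultures, and reduced growth was taken as inhibition.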

[15] = NCI Yeast Anticancer Drug Screen. Data for the wt2 strain (AID 169);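 further: 0% = growth of vehicle-treated yeast cultures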; conditions: S. cerevisiae wt2 strain growth inhibition, stronger effect = higher value
In short: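 Treated yeast vs. vehicle-treated yeast: growth inhibition determined.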

[16] = NCI Yeast Anticancer Drug Screen. Data for the rad14 strain (AID 159);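 further: 0% = growth of vehicle-treated control cultures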; conditions: S. cerevisiae rad14 strain growth inhibition, stronger effect = higher value
In short: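 Screen for anticancer potential: a yeast strain altered in DNA damage repair is grown with compound, and reduced growth is quantified against vehicle controls.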

[17] = at 5.0 µM (retest, dose inferred, filed as 0.5)
[18] = at 50.0 µM (retest, dose inferred, filed as 5.0)

Measured: growth inhibition

O=S(=O)(c1ccccc1)N1CN2CN(C1)CN(S(=O)(=O)c1ccccc1)C2
inactive: [1]; at 1.2 µM -16% | [1]; at 3.7 µM -18% | [1]; at 11.0 µM -23% | [1]; at 33.0 µM -18% | [1]; at 100.0 µM -21% | [2]; at 1.2 µM -21% | [2]; at 3.7 µM -19% | [2]; at 11.0 µM -23% | [2]; at 33.0 µM -24% | [2]; at 100.0 µM -19% | [3]; [17] 40% | [3]; [18] 30% | [3]; at 50.0 µM -3.75% | [4]; at 1.2 µM -18% | [4]; at 3.7 µM -14% | [4]; at 11.0 µM -19% | [4]; at 33.0 µM -27% | [4]; at 100.0 µM -36%

CN(C)CCCn1c2c3ccccc3ccc2c2oc(=O)c3ccccc3c21
inactive: [5]; at 1.2 µM 3% | [5]; at 3.7 µM 33% | [6]; at 1.2 µM -10% | [6]; at 3.7 µM -7% | [6]; at 11.0 µM 26% | [7]; at 1.2 µM 13% | [7]; at 3.7 µM 58% | [8]; at 1.2 µM 13% | [8]; at 3.7 µM 33% | [8]; at 11.0 µM 53% | [9]; at 1.2 µM 0% | [9]; at 3.7 µM 45% | [9]; [17] 22% | [10]; at 1.2 µM 0% | [10]; at 3.7 µM 28% | [10]; [17] 21% | [10]; at 11.0 µM 48% | [11]; [17] -9% | [12]; at 1.2 µM 3% | [12]; at 3.7 µM 14% | [12]; at 11.0 µM 44% | [13]; [17] -17% | [14]; at 1.2 µM 20% | [14]; at 3.7 µM 11% | [14]; [17] 12% | [14]; at 11.0 µM 23% | [15]; at 1.2 µM -22% | [15]; at 3.7 µM -9% | [15]; at 11.0 µM 50% | [1]; at 1.2 µM 22% | [1]; at 3.7 µM 30% | [1]; at 11.0 µM 53% | [2]; at 1.2 µM 0% | [2]; at 3.7 µM -2% | [2]; at 11.0 µM 34% | [3]; [17] -1% | [4]; at 1.2 µM -10% | [4]; at 3.7 µM -2% | [4]; at 11.0 µM 47%
active: [5]; at 11.0 µM 86% | [5]; at 33.0 µM 97% | [5]; at 100.0 µM 98% | [6]; at 33.0 µM 84% | [6]; at 100.0 µM 97% | [7]; at 11.0 µM 95% | [7]; at 33.0 µM 98% | [7]; at 100.0 µM 98% | [8]; at 33.0 µM 92% | [8]; at 100.0 µM 98% | [9]; at 11.0 µM 91% | [9]; at 33.0 µM 97% | [9]; [18] 98% | [9]; at 50.0 µM 99% | [9]; at 100.0 µM 98% | [10]; at 33.0 µM 88% | [10]; [18] 98% | [10]; at 50.0 µM 98.8% | [10]; at 100.0 µM 96% | [11]; [18] 75% | [11]; at 50.0 µM 98.7% | [12]; at 33.0 µM 86% | [12]; at 100.0 µM 97% | [13]; [18] 97% | [13]; at 50.0 µM 98.4% | [14]; at 33.0 µM 87% | [14]; [18] 98% | [14]; at 50.0 µM 99.2% | [14]; at 100.0 µM 98% | [15]; at 33.0 µM 93% | [15]; at 100.0 µM 97% | [1]; at 33.0 µM 90% | [1]; at 100.0 µM 98% | [2]; at 33.0 µM 85% | [2]; at 100.0 µM 96% | [3]; [18] 98% | [3]; at 50.0 µM 99.2% | [4]; at 33.0 µM 93% | [4]; at 100.0 µM 98%

N#C/C(=C\NC(=S)Nc1ccc(S(N)(=O)=O)cc1)C(=O)c1ccc2ccccc2c1
inactive: [5]; at 1.2 µM -2% | [5]; at 3.7 µM -1% | [5]; at 11.0 µM 0% | [5]; at 33.0 µM -3% | [5]; at 100.0 µM 3% | [6]; at 1.2 µM 2% | [6]; at 3.7 µM 3% | [6]; at 11.0 µM 1% | [6]; at 33.0 µM 1% | [6]; at 100.0 µM 3% | [7]; at 1.2 µM -1% | [7]; at 3.7 µM -3% | [7]; at 11.0 µM 0% | [7]; at 33.0 µM 0% | [7]; at 100.0 µM -2% | [8]; at 1.2 µM -2% | [8]; at 3.7 µM -3% | [8]; at 11.0 µM -3% | [8]; at 33.0 µM -12% | [8]; at 100.0 µM 0% | [9]; at 1.2 µM -5% | [9]; at 3.7 µM -16% | [9]; [17] 57% | [9]; at 11.0 µM -18% | [9]; at 33.0 µM -2% | [9]; at 50.0 µM -13.3% | [9]; at 100.0 µM -1% | [10]; at 1.2 µM 0% | [10]; at 3.7 µM 2% | [10]; at 11.0 µM 2% | [10]; at 33.0 µM 5% | [10]; at 50.0 µM -3.5% | [10]; at 100.0 µM -1% | [16]; at 1.2 µM -1% | [16]; at 3.7 µM -1% | [16]; at 11.0 µM 1% | [16]; at 33.0 µM 2% | [16]; at 100.0 µM 6% | [11]; [17] 25% | [11]; at 50.0 µM -13.2% | [13]; at 50.0 µM 39.2% | [14]; at 1.2 µM -2% | [14]; at 3.7 µM -1% | [14]; at 11.0 µM -2% | [14]; at 33.0 µM -3% | [14]; at 50.0 µM -16.1% | [14]; at 100.0 µM -3% | [15]; at 1.2 µM -1% | [15]; at 3.7 µM -1% | [15]; at 11.0 µM -1% | [15]; at 33.0 µM 0% | [15]; at 100.0 µM -1% | [1]; at 1.2 µM -1% | [1]; at 3.7 µM 1% | [1]; at 11.0 µM 1% | [1]; at 33.0 µM 3% | [1]; at 100.0 µM 5% | [2]; at 1.2 µM 0% | [2]; at 3.7 µM 2% | [2]; at 11.0 µM 0% | [2]; at 33.0 µM 7% | [2]; at 100.0 µM 9% | [3]; at 50.0 µM 22.1% | [4]; at 1.2 µM -9% | [4]; at 3.7 µM -1% | [4]; at 11.0 µM 0% | [4]; at 33.0 µM -1% | [4]; at 100.0 µM 5%
active: [9]; [18] 97% | [10]; [17] 87% | [10]; [18] 95% | [11]; [18] 96% | [13]; [17] 92% | [13]; [18] 78% | [14]; [17] 99% | [14]; [18] 91% | [3]; [17] 84% | [3]; [18] 97%

Reference: PubChem BioAssay (NCI)
